Source: PubChem BioAssay
Casp7 inh – allosteric or competitive inhibitors of human caspase-7. P55210. recombinant caspase-7, Ac-DEVD-AFC fluorescence rate. Potency, µM (titrated, usually from 57.5 µM), without a hit: top-dose activity change, negative = inhibition, hits mostly inhibitors. 0.02% of 75,000 active; active means well fitted inhibition curve with a large enough effect in the main read-out, with a control signal flat, not every such curve was filed as active; inconclusive means small, poorly fitted or top-dose-only effect, or a change in a side signal; further: % of control where 0% means no effect
ERK AVP block – blocks ERK signaling stimulated by vasopressin; HEK293-V1b, vasopressin-stimulated pERK AlphaScreen; Potency, µM (top dose mostly 57.5 µM), for the others: at the top dose activity, negative = inhibition, hits mostly inhibitors; AID 995; 0.99% of 72,000 active; further: on the % scale 0 is the no-effect control and ±100 the full control effect; nearly all actives have a fitted effect of over 55% in size
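V1b-HEK293 cells; cpd 30 min 37C; 25 nM vasopressin 5 min; lyse 10 min; AlphaScreen beads 5 hr RT. Normalized to DMSO basal and 25 nM vasopressin; AC50 by Hill fit.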
HEK293 cAMP ctrl – counter-screen for TSHR agonists: cAMP increase in parental HEK293; 2.5% of 73,000 active; Potency, µM (doses to about 57.1 µM), inactives show top-dose activation, usual class: activators; parental HEK293 CNG cAMP sensor, membrane potential fluorescence; further: % of control where 0% means no effect; nearly all actives have a fitted effect of over 55% in size
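Counterscreen for endogenous-receptor signalling: CNG-channel HEK 293 cells report cAMP rise by membrane depolarization. After 60 min dye equilibration with 100 uM RO 20-1724, compounds incubated 30 min before bottom-read fluorescence at 590 nm.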
Caspase-1 inhib – allosteric or competitive inhibitors of human caspase-1 | P29466 | Caspase-1 enzyme, Ac-WEHD-AFC fluorogenic rate | Potency, µM (highest dose often 57.5 µM), for inactives: at the highest dose activity change, negative = inhibition, hits mostly inhibitors | 0.03% of 75,000 active;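 further: plate controls were vehicle for no effect and no substrate for full effect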
TSHR ag – activates the human thyroid stimulating hormone receptor | Potency, µM (series often up to 57.1 µM), inactives show top-dose activation, hits mostly activators | HEK293-CNG-TSHR cells (CNG channel as cAMP sensor), membrane potential dye, cAMP | P16473 | AID 926 | 0.48% of 73,000 active; active means well fitted activation curve with a large enough effect in the main read-out, with a control signal flat, not every such curve was filed as active; inconclusive means small, poorly fitted or top-dose-only effect, or a change in a side signal; inactive means no such curve, though single readings can be large or run the other way; % of control where 0% means no effect;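 further: the control signal comes from parental cells without the receptor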
Target sequence (P16473 whole entry, looked up): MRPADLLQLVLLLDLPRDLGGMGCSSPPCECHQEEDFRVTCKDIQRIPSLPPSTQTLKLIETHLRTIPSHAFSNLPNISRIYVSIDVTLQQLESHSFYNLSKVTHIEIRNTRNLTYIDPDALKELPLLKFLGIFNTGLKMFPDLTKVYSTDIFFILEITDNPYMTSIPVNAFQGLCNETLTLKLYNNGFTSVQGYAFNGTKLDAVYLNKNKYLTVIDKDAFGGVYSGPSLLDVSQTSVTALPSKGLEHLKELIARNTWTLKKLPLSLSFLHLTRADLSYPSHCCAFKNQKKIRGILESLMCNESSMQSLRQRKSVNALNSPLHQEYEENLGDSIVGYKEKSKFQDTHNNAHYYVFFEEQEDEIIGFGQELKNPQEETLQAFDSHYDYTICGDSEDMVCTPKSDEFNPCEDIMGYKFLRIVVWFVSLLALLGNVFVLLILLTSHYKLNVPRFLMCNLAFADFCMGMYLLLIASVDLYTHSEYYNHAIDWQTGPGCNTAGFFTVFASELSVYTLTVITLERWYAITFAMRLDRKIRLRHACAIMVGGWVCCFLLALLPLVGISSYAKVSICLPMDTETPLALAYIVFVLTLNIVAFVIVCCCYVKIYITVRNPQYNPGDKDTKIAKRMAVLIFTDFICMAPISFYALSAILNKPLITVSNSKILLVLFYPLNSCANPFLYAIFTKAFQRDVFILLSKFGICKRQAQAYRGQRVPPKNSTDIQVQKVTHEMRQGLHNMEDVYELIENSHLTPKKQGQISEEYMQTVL
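cAMP rise detected as CNG-channel membrane depolarization by fluorescent dye (emission 590 nm), 30 min after compound, following 60 min dye loading containing 100 uM RO 20-1724 at room temperature. Cells: TSHR/CNG HEK 293, with parental CNG HEK 293 as control.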
15-hLO inh – blocks human 15-lipoxygenase activity. AID 887. P16050. Potency, µM (top dose mostly 57.1 µM), for the others: top-dose activity change, negative = inhibition, actives largely listed as inhibitors. purified 15hLO-1, xylenol orange hydroperoxide absorbance. 1.4% of 74,000 active; further: on the % scale 0 is the no-effect control and ±100 the full control effect; nearly all actives have a fitted effect of over 55% in size
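Compounds were preincubated 15 min at room temperature with 40 nM purified human enzyme (25 mM Hepes pH 7.5, 0.01% Triton X-100); 50 uM arachidonic acid reacted 6 min. Fe-xylenol orange detection, 30 min, absorbance ratio 573/405 nm.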
* hit, by the source's call; ? = inconclusive; . = not tested or not shown; [ ] = remark or other dose. In the library only some 4.8% were active in any assay of this set; here they are far more common. Unless noted, the call rests on the fitted dose curve; in most records, active means well fitted curve in the direction sought with a large enough effect; inconclusive means small, poorly fitted or top-dose-only effect, or another doubt; inactive means no such curve, though single readings can be large; an effect the other way counts as inactive or inconclusive. Potency means the concentration at half of the fitted maximal effect.

SMILES | Casp7 inh | ERK AVP block | HEK293 cAMP ctrl | Caspase-1 inhib | TSHR ag | 15-hLO inh
CC1=C(C)CC(c2ccccc2)C(C(=O)c2ccccc2O)C1 (stereo not given) | 0.0%[11.5 µM] | 15.7%[11.5 µM] | 8.7%[11.4 µM] | -0.1%[11.5 µM] | 6.2%[11.4 µM] | -8.2%[11.4 µM]
COCCCN1C(=O)c2[nH]nc(-c3ccccc3O)c2C1c1cccc(Cl)c1 (stereo not given) | -1.6% | -3.9% | 22.2% | -3.0% | 11.4% | -19.3%
Cc1ccc(N=Nc2c(O)ccc3cc(S(=O)(=O)O)ccc23)cc1 | -3.4%[11.5 µM] | 3.5%[11.5 µM] | 3.6%[11.4 µM] | -1.2%[11.5 µM] | -3.5%[11.4 µM] | -7.7%[11.4 µM]
COc1cccc(-c2nccc(NCc3cccs3)n2)c1 | -0.5% | -29.0% | ? | -2.4% | ? | -23.1%
O=C(Cn1ncn2c(cc3ccccc32)c1=O)NCCC1=CCCCC1 | -8.3% | -10.7% | ? | -4.2% | ? | 15.8µM*
O=C1c2c(O)ccc([N+](=O)[O-])c2C(=O)c2c([N+](=O)[O-])ccc(O)c21 | -3.4% | -9.3% | -118.1% | -6.5% | ? | -7.2%
COc1ccc(C2CC(=O)c3c(O)cc(O[C@H]4OC(COC5OC(C)C(O)C(O)[C@@H]5O)C(O)C(O)C4O)cc3O2)cc1O (stereo not given in full) | -0.3% | -10.7% | . | 0.2% | . | -0.9%
[O-][n+]1c(CN2CCCCC2)nc2cccc3c2c1-c1ccccc1-3 | -6.5%[11.5 µM] | 20.4%[11.5 µM] | -4.4%[11.4 µM] | -6.9%[11.5 µM] | 2.7%[11.4 µM] | -26.6%[11.4 µM]
COC(OC)[C@@H](C)[C@H](OC)[C@@H](C)[C@H](OC)c1ccccc1 | 0.8%[11.5 µM] | 7.5%[11.5 µM] | -1.6%[11.4 µM] | -0.6%[11.5 µM] | -6.4%[11.4 µM] | -2.8%[11.4 µM]
COc1ccc(CNc2ncncc2-c2cccnc2)c(OC)c1 | -5.2% | 6.8% | 5.2% | -3.6% | 10.1% | -18.5%
Cc1cccc(Cc2c(C)nc3c(C(=O)NCc4ccco4)cnn3c2C)c1 | -6.5% | -6.3% | ? | -4.0% | ? | -28.0%
COc1ccc(CNc2ncnc3ccc(-c4cccc(NS(C)(=O)=O)c4)cc23)c(OC)c1 | -5.9% | ? | 21.2% | -0.2% | 18.5% | 3.4%
O=C(CSc1nc2cccnc2n1Cc1ccccc1)NCc1ccco1 | -0.8% | ? | 6.31µM* | -2.1% | ? | -21.1%
COc1ccc(OC)c(C(C(=O)NCc2ccco2)N(C(=O)Cn2nnc3ccccc32)C(C)C)c1 (stereo not given) | -2.4% | 10.3% | 15.8µM* | 2.6% | ? | -7.5%
c1cncc(-c2nccc(-n3ccnc3)n2)c1 | 0.8% | ? | -13.8% | 1.9% | 2.8% | -15.9%
Cc1ccc2[nH]c(=O)c(C(c3nnnn3C3CCCC3)N(Cc3cccnc3)Cc3ccco3)cc2c1 (stereo not given) | -4.6% | 13.3% | ? | -8.5% | ? | ?
O=C(CCCCn1c(=O)c2ccccc2n(CC(=O)NC2CCCC2)c1=O)NC1CCCC1 | -0.2% | -5.3% | 5.5% | -1.7% | 4.4%[11.4 µM] | 0.1%
CCOC(=O)C(C)Sc1nnc(-c2ccccc2O)n1-c1ccc(C)cc1 (stereo not given) | -2.7% | 34.0% | 20µM* | 0.3% | ? | ?
CN1CCN(c2ncncc2-c2ccoc2)CC1 | -18.2% | -13.0% | 1.6% | -7.6% | 4.9% | 31.6µM*
O=C(N1CCOCC1)C1(c2ccccc2)CCCCC1 | -0.7% | -4.3% | 10.3% | 0.5% | -9.5% | 10.0%
COC(=O)[C@@]1(Cc2ccc(OC)cc2)[C@H]2c3cc(C(=O)N4CCCC4)n(Cc4ccc(S(C)(=O)=O)cc4)c3C[C@H]2CN1C(=O)c1ccccc1 | -5.6% | -3.1% | 20µM* | -6.0% | ? | .
C[C@H](O)[C@H](O)[C@@H]1CNc2nc(N)[nH]c(=O)c2N1 | ? | 26.2% | -3.1% | 3.3% | 9.2% | 25.2%
CS(=O)(=O)N1CCC2(CC1)CN(C(=O)Nc1cccc(F)c1)C2 | -0.9% | -21.5% | -14.2% | 0.1% | -7.5% | -1.8%
COc1cc(C(=O)NCc2nnc(SCC(=O)N3CCc4ccccc43)o2)cc(OC)c1OC | 0.1% | -11.4% | 2.6% | 0.2% | 7.5%[11.4 µM] | 0.7%
CC(C)C(=O)Nc1cc(C(F)(F)F)ccc1N1CCOCC1 | 0.1% | -18.0% | 6.3% | -0.8% | 11.7% | -2.5%
SMILES | Casp7 inh | ERK AVP block | HEK293 cAMP ctrl | Caspase-1 inhib | TSHR ag | 15-hLO inh
Cc1ccc(-c2nc(CS(=O)(=O)CC(=O)N3CC(C)CC(C)C3)c(C)o2)cc1 (stereo not given) | -3.0% | ? | 31.6µM* | 0.1% | ? | -6.2%
CCn1c(SCC(=O)NCc2ccco2)nc2cccnc21 | 6.2% | -1.9% | 4.8% | 0.3% | -3.0% | 4.4%
COc1cccc(-c2nnc(SCc3ccc(C#N)cc3)n2Cc2ccco2)c1 | -0.4% | -14.6% | 6.31µM* | -2.5% | ? | -8.1%
CCC(Cc1c(I)cc(I)c(N)c1I)C(=O)O (stereo not given) | -1.3% | 8.1% | . | 1.5% | . | -7.3%
COc1cc2c(cc1OC)-c1nnc(-c3cccs3)n1C(C)(C)C2 | -2.0% | ? | ? | 1.0% | ? | -7.1%
CC1(C)Oc2ccc(C(=O)NC3CCCC3)cc2N(CC(=O)NC2CCCCC2)C1=O | -0.9% | 14.3% | 2.2% | 6.2% | 9.0%[11.4 µM] | 2.5%
O=C(c1cnccn1)N1CCC2(CC1)CN(c1ccncc1)C2 | -0.9% | 13.1% | 14.4% | ? | 0.1% | 1.4%
CC(=O)NCCNc1ncncc1-c1ccccc1C | -0.6% | 6.7% | ? | -0.7% | ? | 15.8µM*
O=c1sc2ccccc2n1COc1ccccc1 | -3.6% | 114.7% | 25.1µM* | -4.5% | ? | -5.1%
COc1ccc(-n2nc3ccccc3n2)cc1 | -0.3% | -10.2% | 8.0% | -1.2% | 6.3% | 3.5%
COc1cc(CN2CCN(c3cccc(Cl)c3)CC2)cc(OC)c1OC | -2.9% | 27.9% | 25.9% | 0.4% | 20.0% | -23.0%
Cc1cc(C(=O)CSc2nc3ccccc3c(=O)[nH]2)c(C)n1C | -1.6% | -7.1% | ? | 1.1% | ? | -8.4%
C=C(C)CC1Nc2ccccc2NC1CC(=C)C (stereo not given) | ? | -20.6% | 4.7% | . | -3.6% | 20µM*
c1cncc(-c2nccc(NCc3cccs3)n2)c1 | -12.6% | 31.6µM* | 13.8% | -5.2% | 8.1% | ?
CCOc1ccc(-c2n[nH]c(C)c2Oc2ccc(OC)cc2)c(O)c1 | -4.8% | 39.8µM* | -1.4% | -4.6% | 4.2% | ?
CCCCCC[C@@H]([C@H](C)O)n1cnc2c(N)ncnc21 | 1.6% | -2.8% | 31.6µM* | 2.3% | ? | 7.2%
COCC(=O)N1CCC2(CC1)CCN(C(=O)Nc1cccc(C#N)c1)CC2 | 0.0% | -22.4% | 0.7% | -11.4% | -7.6% | 42.5%
CC(C)C(=O)N(c1ccc2oc(=O)sc2c1)S(=O)(=O)c1cccs1 | -2.4% | -14.9% | -22.4% | -3.6% | -21.7% | 20µM*
CCOCCCNc1ncnc2c1[nH]c1ccccc12 | -2.1% | 39.8µM* | ? | -3.1% | ? | 11.4%
CCOC(=O)c1ccccc1NC(=O)c1cccs1 | 0.4% | 28.9% | 25.1µM* | 0.0% | ? | -13.6%
COCC(=O)N1CCC2(CC1)CCN(c1ccccc1)CC2 | -2.4% | 16.2% | -3.5% | -5.4% | -0.7% | 1.2%
c1ccc2sc(SN3CCOCC3)nc2c1 | -1.4% | 6.8% | 15.4% | -2.7% | 2.3% | 2µM*
